Data as given in PubChem BioAssay AID1117353 (Cheminformatics & Chemogenomics Research Group (CCRG), …, 2015).
A number with no mark means an inactive call. Calls of active or inactive are those of the source. No stated cut-off is given here; in the data, active means inhibition above about 50%; inactive means the rest.

Biological target: Vascular endothelial growth factor receptor 2 (Homo sapiens) (UniProt P35968)
Assay: Biochemical primary assay, inhibitors of H. sapiens VEGFR2, LANCE Ultra time-resolved FRET readout, NPC library (AID 1117353)
Details: LANCE Ultra TR-FRET kinase assay; at 20 µM (top of the series)

Chain of Vascular endothelial growth factor receptor 2 (Homo sapiens) (P35968 whole entry, looked up): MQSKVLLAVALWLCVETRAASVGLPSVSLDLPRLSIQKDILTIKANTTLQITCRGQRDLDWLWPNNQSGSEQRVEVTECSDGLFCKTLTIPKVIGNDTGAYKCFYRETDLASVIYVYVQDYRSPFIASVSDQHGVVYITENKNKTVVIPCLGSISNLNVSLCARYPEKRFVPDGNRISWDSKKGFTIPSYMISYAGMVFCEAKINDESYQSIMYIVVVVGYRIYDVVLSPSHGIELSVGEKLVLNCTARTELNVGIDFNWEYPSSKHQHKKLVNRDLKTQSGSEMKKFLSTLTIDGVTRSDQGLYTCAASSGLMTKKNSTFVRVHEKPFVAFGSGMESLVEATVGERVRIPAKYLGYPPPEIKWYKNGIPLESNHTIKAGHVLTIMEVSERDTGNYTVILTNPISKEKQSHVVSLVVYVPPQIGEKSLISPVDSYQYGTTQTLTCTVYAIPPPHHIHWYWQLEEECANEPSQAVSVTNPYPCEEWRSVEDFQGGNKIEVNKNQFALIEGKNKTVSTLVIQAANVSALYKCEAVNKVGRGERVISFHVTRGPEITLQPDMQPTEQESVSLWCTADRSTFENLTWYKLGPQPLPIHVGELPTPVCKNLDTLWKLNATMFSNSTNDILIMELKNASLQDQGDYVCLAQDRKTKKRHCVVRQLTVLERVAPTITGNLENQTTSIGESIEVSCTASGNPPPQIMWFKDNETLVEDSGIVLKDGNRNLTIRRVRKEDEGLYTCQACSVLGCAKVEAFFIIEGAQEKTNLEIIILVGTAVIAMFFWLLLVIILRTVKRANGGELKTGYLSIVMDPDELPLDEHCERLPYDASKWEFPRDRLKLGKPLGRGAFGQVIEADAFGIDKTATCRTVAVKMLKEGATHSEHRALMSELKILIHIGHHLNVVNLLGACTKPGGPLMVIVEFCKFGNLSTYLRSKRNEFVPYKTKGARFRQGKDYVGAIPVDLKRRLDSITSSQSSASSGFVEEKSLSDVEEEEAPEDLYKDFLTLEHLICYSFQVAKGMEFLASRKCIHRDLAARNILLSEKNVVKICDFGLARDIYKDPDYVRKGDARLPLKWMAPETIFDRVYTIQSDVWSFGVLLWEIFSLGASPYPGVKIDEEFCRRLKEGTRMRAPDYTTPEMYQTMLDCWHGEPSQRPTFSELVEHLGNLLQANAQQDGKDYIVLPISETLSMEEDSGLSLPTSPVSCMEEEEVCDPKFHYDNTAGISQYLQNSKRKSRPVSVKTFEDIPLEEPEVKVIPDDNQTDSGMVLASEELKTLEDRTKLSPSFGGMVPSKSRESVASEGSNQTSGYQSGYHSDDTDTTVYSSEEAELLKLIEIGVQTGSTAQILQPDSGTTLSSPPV

**Q.** For `Nc1ccc2cc3ccc(N)cc3nc2c1`, which inhibition is on record?
**A.** -25.5%

**Q.** How did the inhibition turn out when `Oc1c(Cl)cc(Cl)c2cccnc12` was run?
**A.** -23.4%

**Q.** For `CCC(C)n1ncn(-c2ccc(N3CCN(c4ccc(OC[C@H]5CO[C@](Cn6cncn6)(c6ccc(Cl)cc6Cl)O5)cc4)CC3)cc2)c1=O` (some centres not stated), which inhibition is on record?
**A.** 22.4%

**Q.** `C[C@@]12C(=O)OC(=O)[C@]1(C)C1CCC2O1` was tested. Which inhibition did it give?
**A.** -15.1%

**Q.** `CCCSc1ccc2nc(NC(=O)OC)[nH]c2c1` was tested. Which inhibition did it give?
**A.** -6.58%

**Q.** For `CCCN(CCC)C(=O)C(CCC(=O)OCCCN1CCN(CCOC(=O)Cc2c(C)n(C(=O)c3ccc(Cl)cc3)c3ccc(OC)cc23)CC1)NC(=O)c1ccccc1` (configuration not stated), which inhibition is on record?
**A.** -17.9%

**Q.** `O=c1c(-c2ccccc2)c1-c1ccccc1` was tested. Which inhibition did it give?
**A.** 28.3%

**Q.** How did the inhibition turn out when `CC(C)C[C@H](NC(=O)[C@H](Cc1ccccc1)NC(=O)c1cnccn1)B(O)O` was run?
**A.** 19%

**Q.** Which inhibition does the source give for `CCCCc1oc2ccccc2c1C(=O)c1cc(I)c(OCCN(CC)CC)c(I)c1` here?
**A.** 22.9%

**Q.** For `Nc1nc(=S)c2[nH]cnc2[nH]1`, which inhibition is on record?
**A.** -5.99%

**Q.** How did the inhibition turn out when `CCCOc1ccc2nc(NC(=O)OC)[nH]c2c1` was run?
**A.** 10.2%

**Q.** With `COc1cc(-c2ccc(=O)[nH]n2)ccc1OC(F)F` as the compound, how does the inhibition read?
**A.** -22.3%

**Q.** Which inhibition does the source give for `CCCCCCNC(=O)n1cc(F)c(=O)[nH]c1=O` here?
**A.** -15.1%

**Q.** How did the inhibition turn out when `Cc1cc(=O)c2c(O)c3c(O)cc(=O)c4c3c3c(cc(O)c1c23)C(C)(C)C=4O` was run?
**A.** 22.3%

**Q.** How did the inhibition turn out when `COc1ccc(-c2nc3ccc(C4=NNC(=O)CC4C)cc3[nH]2)cc1` (configuration not stated) was run?
**A.** -36.5%

**Q.** With `CC(=O)Oc1ccc(C2(c3ccc(OC(C)=O)cc3)Oc3ccccc3NC2=O)cc1` as the compound, how does the inhibition read?
**A.** -14.8%

**Q.** `COc1cc2nc(N3CCN(C(=O)c4ccco4)CC3)nc(N)c2cc1OC` was tested. Which inhibition did it give?
**A.** -41.4%

**Q.** How did the inhibition turn out when `Cc1cc(C2CCCCC2)n(O)c(=O)c1` was run?
**A.** 4.72%

**Q.** Which inhibition does the source give for `Cc1cc(C)c(/C=C2\C(=O)Nc3ccccc32)[nH]1` here?
**A.** 98.7% (active)

**Q.** Which inhibition does the source give for `Cc1nc2ccc(CN(C)c3ccc(C(=O)N[C@@H](CCC(=O)O)C(=O)O)s3)cc2c(=O)[nH]1` here?
**A.** 7.13%

**Q.** With `COc1cc(NCc2ccc3nc(N)nc(N)c3c2C)cc(OC)c1OC` as the compound, how does the inhibition read?
**A.** 35.8%

**Q.** For `Cc1ccc2nc(N)[nH]c(=O)c2c1Sc1ccncc1`, which inhibition is on record?
**A.** -56.2%

**Q.** How did the inhibition turn out when `CCC1=C[C@@H]2CN(C1)Cc1c([nH]c3ccccc13)[C@@](C(=O)OC)(c1cc3c(cc1OC)N(C)[C@H]1[C@@](O)(C(=O)OC)[C@H](OC(C)=O)[C@]4(CC)C=CCN5CC[C@]31[C@@H]54)C2` was run?
**A.** -20.3%

**Q.** How did the inhibition turn out when `CC[C@]1(O)C[C@H]2CN(CCc3c([nH]c4ccccc34)[C@@](C(=O)OC)(c3cc4c(cc3OC)N(C=O)[C@H]3[C@@](O)(C(=O)OC)[C@H](OC(C)=O)[C@]5(CC)C=CCN6CC[C@]43[C@@H]65)C2)C1` was run?
**A.** -11.3%

**Q.** For `COC(=O)Nc1nc2ccc(C(=O)c3ccccc3)cc2[nH]1`, which inhibition is on record?
**A.** 74.1% (active)

**Q.** With `CC(C)(C)C(=O)OCOP(=O)(COCCn1cnc2c(N)ncnc21)OCOC(=O)C(C)(C)C` as the compound, how does the inhibition read?
**A.** -10.9%

**Q.** Which inhibition does the source give for `COc1cccc2c1C(=O)c1c(O)c3c(c(O)c1C2=O)C[C@@](O)(C(C)=O)C[C@@H]3O[C@H]1C[C@H](N)[C@H](O)[C@H](C)O1` here?
**A.** 14%

**Q.** For `COC(=O)c1nc(Cl)c(Cl)nc1N`, which inhibition is on record?
**A.** 6.09%

**Q.** `Cc1nc(N)nc(N)c1-c1ccc(Cl)c(Cl)c1` was tested. Which inhibition did it give?
**A.** -0.1%

**Q.** For `COCc1c(C(C)C)nc(C(C)C)c(/C=C/[C@@H](O)C[C@@H](O)CC(=O)O)c1-c1ccc(F)cc1`, which inhibition is on record?
**A.** 31.8%

**Q.** With `Oc1c(Cl)cc(Cl)cc1Sc1cc(Cl)cc(Cl)c1O` as the compound, how does the inhibition read?
**A.** 60.4% (active)

**Q.** How did the inhibition turn out when `CCc1nc(N)nc(N)c1-c1ccc(Cl)cc1` was run?
**A.** 17%

**Q.** With `COC(=O)Nc1nc2ccc(C(=O)c3cccs3)cc2[nH]1` as the compound, how does the inhibition read?
**A.** 60% (active)

**Q.** How did the inhibition turn out when `O=[N+]([O-])c1ccc(O)c2ncccc12` was run?
**A.** 11.1%

**Q.** Which inhibition does the source give for `CCCCC1C(=O)N(c2ccccc2)N(c2ccc(O)cc2)C1=O` (configuration not stated) here?
**A.** 29.1%

**Q.** How did the inhibition turn out when `CCCCCCCCCCCCCC[N+](C)(C)C` was run?
**A.** 11.2%

**Q.** `O=C(NOCC1CC1)c1ccc(F)c(F)c1Nc1ccc(I)cc1Cl` was tested. Which inhibition did it give?
**A.** 12.4%
